Assay outcomes deposited in PubChem BioAssay by The Scripps Research Institute Molecular Screening Center.
Rows were chosen to be rich in hits. Some 2.5% of all compounds tested hit in one or more screens of this group.
ULK1 primary – ULK1 kinase inhibitors, primary screen, biochemical, AlphaScreen; AID 1259251, 2017; Serine/threonine-protein kinase ULK1 (Homo sapiens), O75385; AlphaScreen Atg13 phosphorylation by ULK1, luminescence; inhibition, % at 5.96 µM; 30,000 tested, 1.9% active; in the data active means inhibition above about 43%;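 further: 0% = median of compound wells and 100% = no enzyme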
ASK1 primary – ASK1 kinase inhibitors, primary screen, biochemical, AlphaScreen | Mitogen-activated protein kinase kinase kinase 5 (Homo sapiens), Q99683 | AlphaScreen MKK6 phosphorylation by ASK1, luminescence | inhibition, % at 7.44 µM | 22,000 tested, 0.99% active | AID 1159602, 2016; in the data active means inhibition above about 35%;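 further: 0% = median of compound wells and 100% = no enzyme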
Target sequence (Q99683 whole entry, looked up): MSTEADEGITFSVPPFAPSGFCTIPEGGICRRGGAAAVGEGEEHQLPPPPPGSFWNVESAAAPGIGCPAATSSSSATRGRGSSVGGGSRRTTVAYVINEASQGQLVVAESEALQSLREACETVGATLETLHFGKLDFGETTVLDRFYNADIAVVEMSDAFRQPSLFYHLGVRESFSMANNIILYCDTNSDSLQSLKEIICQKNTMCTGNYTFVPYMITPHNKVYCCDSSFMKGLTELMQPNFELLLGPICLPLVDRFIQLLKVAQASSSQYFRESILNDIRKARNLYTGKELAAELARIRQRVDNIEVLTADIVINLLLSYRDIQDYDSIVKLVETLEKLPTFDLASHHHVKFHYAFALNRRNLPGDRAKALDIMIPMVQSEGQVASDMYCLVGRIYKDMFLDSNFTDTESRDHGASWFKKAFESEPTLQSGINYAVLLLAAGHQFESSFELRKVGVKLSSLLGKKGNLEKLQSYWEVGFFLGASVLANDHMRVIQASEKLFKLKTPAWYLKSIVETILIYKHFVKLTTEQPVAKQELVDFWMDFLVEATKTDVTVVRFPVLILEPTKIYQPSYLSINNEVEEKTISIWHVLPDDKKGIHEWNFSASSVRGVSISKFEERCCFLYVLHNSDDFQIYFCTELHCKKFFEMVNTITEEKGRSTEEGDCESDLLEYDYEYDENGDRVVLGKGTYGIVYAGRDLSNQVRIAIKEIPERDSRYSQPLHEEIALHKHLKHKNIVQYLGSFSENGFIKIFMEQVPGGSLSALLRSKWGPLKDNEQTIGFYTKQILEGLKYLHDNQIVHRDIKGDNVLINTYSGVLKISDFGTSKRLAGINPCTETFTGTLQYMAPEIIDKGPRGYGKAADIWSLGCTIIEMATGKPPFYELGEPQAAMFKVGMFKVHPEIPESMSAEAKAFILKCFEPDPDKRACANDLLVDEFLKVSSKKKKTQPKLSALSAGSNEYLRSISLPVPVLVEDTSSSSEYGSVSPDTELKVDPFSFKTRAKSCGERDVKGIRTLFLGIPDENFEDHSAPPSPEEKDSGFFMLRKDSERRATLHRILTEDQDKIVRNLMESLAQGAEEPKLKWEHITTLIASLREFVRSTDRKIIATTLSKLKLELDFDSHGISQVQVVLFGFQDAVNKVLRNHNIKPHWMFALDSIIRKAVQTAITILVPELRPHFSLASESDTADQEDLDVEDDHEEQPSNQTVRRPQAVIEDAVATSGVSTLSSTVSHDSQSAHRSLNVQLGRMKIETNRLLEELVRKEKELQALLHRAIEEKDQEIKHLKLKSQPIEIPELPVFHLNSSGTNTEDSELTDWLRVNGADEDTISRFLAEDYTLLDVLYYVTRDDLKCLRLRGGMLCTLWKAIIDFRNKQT
* hit, by the source's call; / = not tested or not shown.

SMILES	ULK1 primary	ASK1 primary
CC[n+]1c(-c2ccccc2)c2cc(N)ccc2c2ccc(N)cc21	62*	/
COc1cccc(CNC(=O)c2nn(CC3CC3)c3cc(-c4ccnc(N)n4)ccc23)c1	-4	-17
CC(C)C(=O)NC(Oc1ccccc1C(N)=O)C(Cl)(Cl)Cl (configuration not stated)	-3	/
CNC(C)Cc1ccc(O)cc1 (configuration not stated)	-6	/
O=C(Nc1cccc(Cl)c1N1CCNCC1)c1ccc(Br)o1	7	-1
Oc1cc(Cl)ccc1Oc1ccc(Cl)cc1Cl	44*	/
CN1C[C@H](C(=O)N[C@]2(C)O[C@@]3(O)C4CCCN4C(=O)[C@H](Cc4ccccc4)N3C2=O)C=C2c3cccc4[nH]cc(c34)C[C@H]21 (some centres not stated)	23	/
COc1ccc(Oc2ncc(F)c(-c3cc(N4CCOCC4)cc(C(F)(F)F)c3)n2)cc1 (tested in a mixture with another compound)	2	-64
CCC(CC)N1CCN(Cc2cccc(F)c2)CC1	8	/
[Tl+]	-2	/
COc1ccc(-c2ccc(C=C3C(=O)NC(=S)NC3=O)o2)cc1Cl	32	/
Oc1ccc(Cl)cc1Cc1ccccc1	-34	/
NCCc1cc(O)c(O)cc1O	91*	/
Cl/C=C/C[N+]12CN3CN(CN(C3)C1)C2	0	/
CCC(CO)NC(=O)[C@@H]1C=C2c3cccc4[nH]cc(c34)C[C@H]2N(C)C1 (some centres not stated)	53*	/
CN(C)[C@@H]1C(=O)C(C(N)=O)=C(O)[C@@]2(O)C(=O)C3=C(O)c4c(O)cccc4[C@@](C)(O)[C@H]3[C@H](O)[C@@H]12	51*	/
CCC(Br)(CC)C(=O)NC(N)=O	82*	/
CCCCCCCCCC(=O)OC1CCC2C3CCC4=CC(=O)CCC4C3CCC12C (configuration not stated)	4	/
